# Results from PubChem BioAssay (NCI).
# This is part of a sample that, as a whole, favours compounds with a hit. Of some 79,000 tested, about 15% had one in any assay. Values without a mark were called inactive. Calls of active or inactive are those of the source. No stated cut-off is given here; in the data, active means growth inhibition above about 70%; inactive means the rest.
# Legend:
# [1] = NCI Yeast Anticancer Drug Screen. Data for the rad52 strain (AID 147);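 further: 0% = growth of vehicle-treated control cultures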; settings: S. cerevisiae rad52 mutant growth inhibition, hits give high values
# In short: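 Here a repair-compromised yeast strain receives each compound; its growth is then quantified and normalised to vehicle-only controls.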
# [2] = NCI Yeast Anticancer Drug Screen. Data for the wt1 strain (AID 149);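 further: 0% = growth of vehicle-treated wt1 cultures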; settings: S. cerevisiae wt1 strain (SPY 50644) growth inhibition, hits give high values
# In short: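 Readout: yeast growth inhibition, normalised to vehicle controls, in the wt1 strain exposed to test compounds.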
# [3] = NCI Yeast Anticancer Drug Screen. Data for the rad50EPP+ strain (AID 151);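 further: 0% = growth of vehicle-treated control cultures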; settings: S. cerevisiae rad50 mutant strain, hits give high values
# In short: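 Read-out is yeast growth inhibition relative to vehicle; cells used were the rad50EPP+ strain.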
# [4] = NCI Yeast Anticancer Drug Screen. Data for the mgt1 strain (AID 153); settings: S. cerevisiae mgt1 mutant growth inhibition, hits give high values
# In short: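 Measured: inhibition of mgt1 yeast growth by compound, normalized to vehicle-treated cultures.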
# [5] = NCI Yeast Anticancer Drug Screen. Data for the rad50 strain (AID 155);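 further: 0% = growth of vehicle-only cultures of the same strain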; settings: S. cerevisiae rad50 strain growth inhibition, hits give high values
# In short: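 Compounds were tested on a yeast strain with an engineered DNA damage repair alteration; the reported value is growth inhibition normalised to vehicle treatment.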
# [6] = NCI Yeast Anticancer Drug Screen. Data for the mec2-1 strain (AID 157); settings: S. cerevisiae mec2-1 strain, hits give high values
# In short: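 Using mec2-1 yeast: add compound, measure growth, express inhibition versus vehicle-treated cultures.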
# [7] = NCI Yeast Anticancer Drug Screen. Data for the rad14 strain (AID 159);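 further: 0% = growth of vehicle-treated control cultures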; settings: S. cerevisiae rad14 strain growth inhibition, hits give high values
# In short: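 Compound-treated yeast with a defined DNA-repair lesion; growth inhibition normalised to vehicle-treated cultures.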
# [8] = NCI Yeast Anticancer Drug Screen. Data for the sgs1 mgt1 strain (AID 161);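 further: 0% = growth of cultures given vehicle only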; settings: S. cerevisiae sgs1 mgt1 strain, hits give high values
# In short: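 Percent growth inhibition was derived by comparing compound-exposed mutant yeast with vehicle-exposed cultures. The strain carries alterations in DNA damage repair.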
# [9] = NCI Yeast Anticancer Drug Screen. Data for the CLN2oe strain (AID 163);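 further: 0% = growth of vehicle-only control cultures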; settings: S. cerevisiae CLN2oe strain, hits give high values
# In short: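 Whole-cell yeast growth assay. A strain engineered for altered cell-cycle control received compound, and inhibition relative to vehicle-treated cultures was recorded.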
# [10] = NCI Yeast Anticancer Drug Screen. Data for the cln2 rad14 strain (AID 165);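 further: 0% = growth equal to vehicle treated cultures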; settings: S. cerevisiae cln2 rad14 strain, hits give high values
# In short: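 Yeast strain cln2 rad14, bearing defects in cell cycle control and DNA repair, serves as the test system; values reflect growth inhibition compared with vehicle.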
# [11] = NCI Yeast Anticancer Drug Screen. Data for the bub3 strain (AID 167); settings: S. cerevisiae bub3 mutant strain, hits give high values
# In short: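 Growth of a checkpoint-deficient yeast mutant is measured after compound exposure. Values represent inhibition relative to vehicle.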
# [12] = NCI Yeast Anticancer Drug Screen. Data for the wt2 strain (AID 169);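 further: 0% = growth of vehicle-treated yeast cultures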; settings: S. cerevisiae wt2 strain growth inhibition, hits give high values
# In short: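 Treated yeast vs. vehicle-treated yeast: growth inhibition determined.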
# [13] = NCI Yeast Anticancer Drug Screen. Data for the mlh1 strain (AID 171);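 further: 0% = growth of vehicle-treated control cultures of the same strain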; settings: S. cerevisiae mlh1 strain growth inhibition, hits give high values
# In short: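 A yeast strain with a defined genetic lesion serves as the test organism. Cultures receive compound or vehicle, and growth is measured.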
# [14] = NCI Yeast Anticancer Drug Screen. Data for the sgs1 strain (AID 173);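 further: 0% = growth of vehicle-only control cultures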; settings: S. cerevisiae sgs1 mutant, hits give high values
# In short: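 A genetically defined yeast mutant is incubated with the test compound, and its growth is compared to that of the same strain given vehicle.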
# [15] = NCI Yeast Anticancer Drug Screen. Data for the mlh1 rad18 strain (AID 175); settings: S. cerevisiae mlh1 rad18 strain growth inhibition, hits give high values
# In short: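 Steps: expose repair-defective yeast to compound; measure growth; express inhibition against vehicle-treated controls.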
# [16] = NCI Yeast Anticancer Drug Screen. Data for the rad18 strain (AID 177); settings: S. cerevisiae rad18 mutant growth inhibition, hits give high values
# In short: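 Measured value is growth inhibition of a yeast strain bearing a DNA repair alteration, referenced to vehicle-treated cells.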
# [17] = at 5.0 µM (retest, dose inferred, filed as 0.5)
# [18] = at 50.0 µM (retest, dose inferred, filed as 5.0)
smiles,measurement,setting,value
CC(C(=O)N1C(=O)N(C(=O)C(C)C(O)c2ccccc2)C2CCCCC21)C(O)c1ccccc1 (stereo not drawn),growth inhibition,[1]; at 1.2 µM,5%
same,growth inhibition,[1]; at 3.7 µM,8%
same,growth inhibition,[1]; at 11.0 µM,11%
same,growth inhibition,[1]; at 33.0 µM,11%
same,growth inhibition,[1]; at 100.0 µM,19%
same,growth inhibition,[2]; at 1.2 µM,2%
same,growth inhibition,[2]; at 3.7 µM,-1%
same,growth inhibition,[2]; at 11.0 µM,7%
same,growth inhibition,[2]; at 33.0 µM,3%
same,growth inhibition,[2]; at 100.0 µM,12%
same,growth inhibition,[3]; at 1.2 µM,0%
same,growth inhibition,[3]; at 3.7 µM,-3%
same,growth inhibition,[3]; at 11.0 µM,0%
same,growth inhibition,[3]; at 33.0 µM,2%
same,growth inhibition,[3]; at 100.0 µM,3%
same,growth inhibition,[4]; at 1.2 µM,-4%
same,growth inhibition,[4]; at 3.7 µM,0%
same,growth inhibition,[4]; at 11.0 µM,1%
same,growth inhibition,[4]; at 33.0 µM,1%
same,growth inhibition,[4]; at 100.0 µM,29%
same,growth inhibition,[5]; at 1.2 µM,0%
same,growth inhibition,[5]; at 3.7 µM,-9%
same,growth inhibition,[5]; [17],-5%
same,growth inhibition,[5]; at 11.0 µM,-7%
same,growth inhibition,[5]; at 33.0 µM,16%
same,growth inhibition,[5]; [18],8%
same,growth inhibition,[5]; at 50.0 µM,97.1% (active)
same,growth inhibition,[5]; at 100.0 µM,20%
same,growth inhibition,[6]; at 1.2 µM,3%
same,growth inhibition,[6]; at 3.7 µM,1%
same,growth inhibition,[6]; [17],-7%
same,growth inhibition,[6]; at 11.0 µM,2%
same,growth inhibition,[6]; at 33.0 µM,14%
same,growth inhibition,[6]; [18],-2%
same,growth inhibition,[6]; at 50.0 µM,97.2% (active)
same,growth inhibition,[6]; at 100.0 µM,24%
same,growth inhibition,[7]; at 1.2 µM,2%
same,growth inhibition,[7]; at 3.7 µM,1%
same,growth inhibition,[7]; at 11.0 µM,4%
same,growth inhibition,[7]; at 33.0 µM,9%
same,growth inhibition,[7]; at 100.0 µM,20%
same,growth inhibition,[8]; [17],-7%
same,growth inhibition,[8]; [18],11%
same,growth inhibition,[8]; at 50.0 µM,97.5% (active)
same,growth inhibition,[9]; at 1.2 µM,1%
same,growth inhibition,[9]; at 3.7 µM,-2%
same,growth inhibition,[9]; at 11.0 µM,4%
same,growth inhibition,[9]; at 33.0 µM,11%
same,growth inhibition,[9]; at 100.0 µM,15%
same,growth inhibition,[10]; [17],87% (active)
same,growth inhibition,[10]; [18],14%
same,growth inhibition,[10]; at 50.0 µM,96.5% (active)
same,growth inhibition,[11]; at 1.2 µM,-2%
same,growth inhibition,[11]; at 3.7 µM,-1%
same,growth inhibition,[11]; [17],-13%
same,growth inhibition,[11]; at 11.0 µM,-2%
same,growth inhibition,[11]; at 33.0 µM,1%
same,growth inhibition,[11]; [18],-9%
same,growth inhibition,[11]; at 50.0 µM,97.8% (active)
same,growth inhibition,[11]; at 100.0 µM,4%
same,growth inhibition,[12]; at 1.2 µM,-2%
same,growth inhibition,[12]; at 3.7 µM,-1%
same,growth inhibition,[12]; at 11.0 µM,1%
same,growth inhibition,[12]; at 33.0 µM,7%
same,growth inhibition,[12]; at 100.0 µM,29%
same,growth inhibition,[13]; at 1.2 µM,0%
same,growth inhibition,[13]; at 3.7 µM,0%
same,growth inhibition,[13]; at 11.0 µM,1%
same,growth inhibition,[13]; at 33.0 µM,11%
same,growth inhibition,[13]; at 100.0 µM,26%
same,growth inhibition,[14]; at 1.2 µM,2%
same,growth inhibition,[14]; at 3.7 µM,2%
same,growth inhibition,[14]; at 11.0 µM,0%
same,growth inhibition,[14]; at 33.0 µM,23%
same,growth inhibition,[14]; at 100.0 µM,46%
same,growth inhibition,[15]; [17],2%
same,growth inhibition,[15]; [18],1%
same,growth inhibition,[15]; at 50.0 µM,97.2% (active)
same,growth inhibition,[16]; at 1.2 µM,2%
same,growth inhibition,[16]; at 3.7 µM,4%
same,growth inhibition,[16]; at 11.0 µM,5%
same,growth inhibition,[16]; at 33.0 µM,20%
same,growth inhibition,[16]; at 100.0 µM,27%
